Laboratory results from the supplement of paper PMC10127200.
Where a name gives a salt, the structure may show the parent alone.

Key:
Assay in all cases: Euclidean distance of Cell Painting phenotypic profile (signed KS, 77 features) to DMSO centroid (dimensionless distance); 5 or 10 uM (library dependent); higher = stronger phenotypic change vs DMSO (phenoactivity)
Details in all cases: 48 h
[1] = tested on: 786-O
In short: (§1)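 Five cancer lines and a healthy fibroblast line received library compounds at 10 or 5 uM (library-dependent, 0.1% DMSO final) for 48 h. Stained cells were imaged confocally at 20X (9 fields/well). Harmony extracted 77 features, each scored as a signed Kolmogorov-Smirnov statistic against same-plate vehicle wells. Profiles were plate-position corrected, correlation-weighted and replicate-averaged at the top dose. Phenoactivity is the Euclidean distance from each profile to the median vehicle profile.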

[2] = tested on: A549
In short: as §1

[3] = tested on: DU145
In short: as §1

[4] = tested on: FB
In short: as §1

[5] = tested on: HEPG2
In short: as §1

[6] = tested on: OVCAR4
In short: as §1

Structure (SMILES) | Euclidean distance [1] | Euclidean distance [2] | Euclidean distance [3] | Euclidean distance [4] | Euclidean distance [5] | Euclidean distance [6]
O=C(O)C1CSCN1 (stereo not given) [Timonacic] | 1.39 | 0.753 | 0.835 | 0.853 | 0.578 | 1.18
CCCCOc1cc(C(=O)NCCN(CC)CC)c2ccccc2n1 [Dibucaine HCl] | 1.45 | 1.68 | 1.23 | 1.07 | 1.52 | 1.07
CC(C)N(C[C@H]1O[C@@H](n2cnc3c(N)ncnc32)[C@H](O)[C@@H]1O)[C@H]1C[C@@H](CCc2nc3cc(C(C)(C)C)ccc3[nH]2)C1 | 0.867 | 0.931 | 1.3 | 1.28 | 0.884 | 0.955
NC[C@H]1O[C@H](O[C@H]2[C@H](O)[C@@H](O[C@H]3O[C@H](CO)[C@@H](O)[C@H](N)[C@H]3O)[C@H](N)C[C@@H]2N)[C@H](N)C[C@@H]1O [Tobramycin] | 0.897 | 1.31 | 1.34 | 0.987 | 0.563 | 1.4
C=C(CC)C(=O)c1ccc(OCC(=O)O)c(Cl)c1Cl [Ethacrynic Acid] | 1.19 | 1.01 | 1.03 | 1.17 | 1.05 | 1.14
NCCc1c[nH]cn1 [Histamine 2HCl] | 1.32 | 0.957 | 0.954 | 1.22 | 0.814 | 0.832
NC1(Cc2ccc(Cl)cc2)CCN(c2ncnc3[nH]ccc23)CC1 | 1.5 | 1.13 | 1.5 | 1.39 | 1.17 | 1.39
Oc1ccc([C@H]2COc3cc(O)ccc3C2)cc1 (racemic) | 1.39 | 0.796 | 1.27 | 0.952 | 0.464 | 0.928
COc1ccc(F)c(F)c1C(=O)c1cnc(NC2CCN(S(C)(=O)=O)CC2)nc1N | 2.79 | 3.51 | 2.68 | 2.58 | 3.18 | 4.31
O=C(CCCCCCC(=O)NO)NO [Suberohydroxamic acid] | 1.22 | 1.22 | 1.18 | 2.06 | 1.84 | 1.28
CC(=O)O[C@@]12CO[C@@H]1C[C@H](O)[C@@]1(C)C(=O)[C@H](O)C3=C(C)[C@@H](OC(=O)[C@H](O)[C@@H](NC(=O)OC(C)(C)C)c4ccccc4)C[C@@](O)([C@@H](OC(=O)c4ccccc4)[C@H]21)C3(C)C [Docetaxel] | 3.54 | 2.71 | 3.65 | 2.64 | 2.16 | 2.64
CC(C)(C)CC(C)(C)c1ccc(OCCOCC[N+](C)(C)Cc2ccccc2)cc1 [Benzethonium Chloride] | 3.02 | 2.7 | 2.15 | 1.82 | 2.43 | 2.37
O=c1c(O[C@@H]2O[C@H](CO)[C@@H](O)[C@H](O)[C@H]2O)c(-c2ccc(O)c(O)c2)oc2cc(O)cc(O)c12 [Isoquercitrin] | 0.868 | 0.899 | 0.931 | 0.989 | 0.812 | 1.03
CCS(=O)(=O)N1CC(CC#N)(n2cc(-c3ncnc4[nH]ccc34)cn2)C1 [Baricitinib phosphate] | 1.75 | 0.985 | 1.99 | 1.55 | 0.776 | 0.981
Cc1ccc(C(=O)C(C)CN2CCCCC2)cc1 (stereo not given) [Tolperisone HCl] | 0.966 | 0.611 | 1.08 | 0.909 | 0.439 | 0.725
CCCN1CCCC[C@H]1C(=O)Nc1c(C)cccc1C [Ropivacaine] | 1.19 | 1.64 | 0.902 | 1.93 | 1.18 | 1.31
CCN1CCN(Cc2ccc(-c3cc4c(N[C@H](C)c5ccccc5)ncnc4[nH]3)cc2)CC1 | 2.34 | 3.77 | 1.92 | 2.96 | 1.73 | 1.02
Cn1ncnc1[C@H]1c2n[nH]c(=O)c3cc(F)cc(c23)N[C@@H]1c1ccc(F)cc1 | 1.03 | 1.17 | 0.939 | 1.27 | 1.56 | 0.901
CC(=O)OCC(=O)[C@@]1(O)CC[C@H]2[C@@H]3CCC4=CC(=O)CC[C@]4(C)[C@H]3[C@@H](O)C[C@@]21C [Hydrocortisone acetate] | 1.17 | 2.28 | 1.4 | 1.96 | 1.05 | 1.41
CCCCN(CCCC)CC(O)c1cc(Cl)cc2c1-c1ccc(Cl)cc1/C2=C/c1ccc(Cl)cc1 (stereo not given) [Lumefantrine] | 1.17 | 1.42 | 0.953 | 0.94 | 0.895 | 0.763
O=c1ccn([C@@H]2O[C@H](CO)[C@@H](O)[C@H]2O)c(=O)[nH]1 [Uridine] | 1.22 | 0.801 | 0.955 | 0.869 | 1.9 | 0.863
Nc1ccc2ncnc(NCCc3ccc(Oc4ccccc4)cc3)c2c1 | 1.67 | 1.95 | 1.06 | 1.68 | 3.12 | 0.755
O=C(O)c1cccnc1 [Nicotinic Acid] | 1.53 | 0.435 | 1.08 | 0.953 | 1.92 | 1.03
C[C@H](Oc1cc(-c2cnn(C3CCNCC3)c2)cnc1N)c1c(Cl)ccc(F)c1Cl [(S)-crizotinib] | 3.79 | 3.26 | 2.55 | 4.85 | 3.67 | 2.78
O=C(O)CSCC(=O)NC1CCSC1=O (stereo not given) [Erdosteine] | 0.988 | 1.09 | 1.06 | 1.07 | 1.27 | 1.1

Structure (SMILES) | Euclidean distance [1] | Euclidean distance [2] | Euclidean distance [3] | Euclidean distance [4] | Euclidean distance [5] | Euclidean distance [6]
COC(=O)C1=C(C)NC(C)=C(C(=O)OCC(C)C)C1c1ccccc1[N+](=O)[O-] (stereo not given) [Nisoldipine] | 2.53 | 0.958 | 1.95 | 1.86 | 2.21 | 1.43
COc1cc2ncnc(Sc3nnc(C)s3)c2cc1OC | 1.26 | 1.44 | 0.977 | 1.09 | 2.45 | 1.9
Cc1ccc(Nc2nccc(N(C)c3ccc4c(C)n(C)nc4c3)n2)cc1S(N)(=O)=O | 2.42 | 2.34 | 1.99 | 2.87 | 1.93 | 1.6
CC(COc1ccccc1)NC(C)C(O)c1ccc(O)cc1 (stereo not given) [Isoxsuprine hydrochloride] | 1.44 | 0.704 | 0.854 | 1.28 | 0.54 | 1.1
O=C(O)c1ccccc1 [Benzoic Acid] | 1.39 | 1.16 | 1.58 | 0.886 | 1.6 | 0.868
CN[C@@H](C)C(=O)N[C@H](C(=O)N1CCC[C@H]1C(=O)Nc1snnc1-c1ccccc1)C1CCCCC1 | 0.872 | 1.58 | 0.883 | 1.38 | 0.88 | 3.41
COc1cc2c(cc1OC)[C@@H](Cc1cc(OC)c(OC)c(OC)c1)[N+](C)(CCCOC(=O)CC/C=C/CCC(=O)OCCC[N+]1(C)CCc3cc(OC)c(OC)cc3[C@H]1Cc1cc(OC)c(OC)c(OC)c1)CC2 (stereo not given in full) [Mivacurium chloride] | 0.861 | 1 | 0.929 | 1.3 | 0.442 | 1.25
O=c1cc(N2CCOCC2)oc2c1ccc1ccccc12 | 0.913 | 1.57 | 1.41 | 3.23 | 1.42 | 4.01
C[C@]12CC[C@@H]3c4ccc(O)cc4CC[C@H]3[C@@H]1C[C@@H](O)[C@@H]2O [Estriol] | 1.2 | 0.835 | 1.5 | 0.871 | 0.511 | 1.2
COc1ccc(C2CNC(=O)C2)cc1OC1CCCC1 (stereo not given) [Rolipram] | 1.65 | 1.51 | 0.853 | 0.861 | 1.13 | 1.44
Cc1ccc(F)c(NC(=O)Nc2ccc(-c3cccc4[nH]nc(N)c34)cc2)c1 [Linifanib (ABT-869)] | 1.23 | 2.53 | 1.64 | 1.81 | 4.87 | 1.29
NS(=O)(=O)c1cc2c(cc1Cl)N=CNS2(=O)=O [Chlorothiazide] | 1.21 | 0.957 | 1.22 | 1.35 | 0.662 | 0.734
CC[C@@H](C)Nc1cc(C(=O)N[C@H]2C[C@H]3CC[C@@H](C2)N3c2ccc(C(=O)C3CC3)cn2)c(C)cc1C(N)=O | 3.1 | 3.1 | 3.17 | 3.15 | 4.37 | 3.3
O=C1NC(=O)/C(=C/c2ccc3nccc(-c4ccncc4)c3c2)S1 | 1.74 | 2.75 | 2 | 1.86 | 0.698 | 2.91
COc1cc([C@@H]2c3cc4c(cc3[C@@H](O[C@@H]3O[C@@H]5CO[C@@H](c6cccs6)O[C@H]5[C@H](O)[C@H]3O)[C@H]3COC(=O)[C@H]23)OCO4)cc(OC)c1O [Teniposide] | 2.74 | 3.77 | 4.38 | 3.23 | 3.39 | 3.66
Cc1ccc(-c2ncc(Cl)cc2-c2ccc(S(C)(=O)=O)cc2)cn1 [Etoricoxib] | 0.705 | 0.64 | 0.802 | 1.09 | 0.559 | 0.802
C/C=C\c1ccc(O)c(OC)c1 [Isoeugenol] | 0.776 | 0.444 | 1.07 | 0.672 | 0.417 | 0.903
CCc1ccc(CCOc2ccc(CC3SC(=O)NC3=O)cc2)nc1 (stereo not given) [Pioglitazone] | 0.465 | 0.586 | 0.944 | 0.666 | 0.336 | 0.891
OC[C@@H](O)[C@@H](O)[C@H](O)[C@@H](O)CO [Sorbitol] | 1.36 | 0.586 | 0.79 | 0.737 | 0.791 | 1.21
COc1ccc(S(=O)(=O)N(C(C)=O)c2ccccc2/C=C/c2cc[n+]([O-])cc2)cc1 | 2.93 | 2.94 | 4.01 | 2.75 | 3.08 | 2.97
C=CC(=O)N1CCC(Oc2cc3c(Nc4ccc(Cl)c(Cl)c4F)ncnc3cc2OC)CC1 [Poziotinib (HM781-36B)] | 1.98 | 3.02 | 2.11 | 2.99 | 3.43 | 2.12
Cc1onc(-c2ccccc2Cl)c1C(=O)N[C@@H]1C(=O)N2[C@@H]1SC(C)(C)[C@@H]2C(=O)O [Cloxacillin Sodium] | 0.711 | 0.744 | 0.6 | 0.941 | 1.02 | 1.39
O=C(O)CCc1nc(-c2ccccc2)c(-c2ccccc2)o1 [Oxaprozin] | 1.01 | 0.794 | 0.541 | 0.987 | 1.16 | 1.28
CNS(=O)(=O)CCc1ccc2[nH]cc(C3CCN(C)CC3)c2c1 [Naratriptan] | 1.48 | 0.741 | 1.01 | 0.996 | 0.943 | 1.33
C[C@@H](OC[C@@]1(c2ccccc2)CC[C@]2(CCC(=O)N2)CN1)c1cc(C(F)(F)F)cc(C(F)(F)F)c1 [Rolapitant] | 1.23 | 1.85 | 1.34 | 1.17 | 1.3 | 1.41
